Compound activity: PubChem, Broad Institute
These entries were drawn from the full list.
aSyn 5UTR act – Activators working through SNCA 5'UTR binding (MLPCN) | 300,000 tested, 7.1% active | AID 1814 | activity score, % (tested at 7.5 µM), hits read low | alpha-synuclein 5'UTR reporter, activators screen; in the data active = activity score below about -60%
Numbers stand for hits; n = inactive.

SMILES	aSyn 5UTR act
CN1C(=O)C(=Cc2ccc(N3CCOCC3)o2)C(=O)N(C)C1=S	-65
CN1CCN(c2ccc([N+](=O)[O-])c3no[n+]([O-])c23)CC1	n
FC(F)(F)c1ccc(NC2=NCCCS2)cc1	-69
CN(C)C(=O)On1c(-c2ccccc2)nc2ccc(Cl)cc21	-71
CC1CCC/C=C/C2CC(O)CC2C(O)/C=C/C(=O)O1 (stereo not given)	n
CC(=O)Nc1ccccc1C(=O)OCc1cccc(F)c1	-85
CC(Cc1ccccc1)/[N+]([O-])=C\c1ccc(C(F)(F)F)cc1 (stereo not given)	-119
O=Cc1cn(Cc2cccc(F)c2)c2ccccc12	n
O=c1[nH]c(=S)n(C2CC2)c(O)c1C=Nc1ccc2c(c1)OCO2	-141
Nc1ccc2c(c1)oc1ccccc12	-113
CCc1ccc(-c2nn(Cc3ccccc3)cc2C=O)cc1	-140
NC(=O)c1cn(C2OC(CO)C(O)C2O)c2ncnc(N)c12 (stereo not given)	n
Cc1c(OC(=O)N(C)C)ccc2c1O/C(=C\c1ccco1)C2=O	-134
COc1ccccc1CN1CCCC(C(=O)c2ccccc2SC)C1 (stereo not given)	n
C=C1C(=O)O[C@H]2C[C@@H](C)[C@@H]3C=CC(=O)[C@@]3(C)C[C@H]12	-151
CC(=O)O[C@@H]1/C=C/[C@](C)(O)C[C@@H](C)C/C=C/[C@H]2[C@H](O)C(C)=C(C)[C@H]3[C@H](Cc4ccccc4)NC(=O)[C@@]123	n
O=C(C1CC(c2ccc(Cl)c(Cl)c2)=NO1)N1CCC2(CC1)OCCO2 (stereo not given)	-131
O=C1NC(=O)N(Cc2ccccc2)C(=O)/C1=C\C=C\c1ccco1	-222
CN1C(=O)/C(=C\c2ccc(N3CCCCC3)o2)C(=O)NC1=S	-162
CN(C)C(Cc1ccccc1)C(=O)c1c[nH]c2ccccc12 (stereo not given)	-64
O=C(Nc1ccc(OC(=O)N2CCCCC2)cc1)N1CCOCC1	n
CC(C)[C@]12O[C@H]1[C@@H]1O[C@]13[C@]1(O[C@H]1C[C@H]1C4=C(CC[C@@]13C)C(=O)OC4)[C@@H]2O	n
COc1ccc2nc(NC3=NCCN3)sc2c1	-209
C=CCN1C(=O)NC(=O)/C(=C/c2ccc(OC)c(COc3ccc(NC(C)=O)cc3)c2)C1=O	-64
Cc1cc(NC(=O)CCl)no1	-99
SMILES	aSyn 5UTR act
Cc1nc2c(=O)n(C)c(=O)nc-2n(C)n1	n
CCOC(=O)c1c(N)n(CCCOC(=O)c2ccco2)c2nc3ccccc3nc12	n
Nc1ccccc1C(=O)OCC(=O)c1ccc2c(c1)OCCO2	-64
CC1(C)C[C@H]2C=C(C=O)[C@]3(C=O)C[C@]3(C)[C@H]2C1	n
C#CCOc1cc(C2C3=C(COC3=O)Nc3cc4c(cc32)OCO4)ccc1OC (stereo not given)	n
CN(C)c1ccc(C(=O)c2ccc(N(C)C)cc2)cc1	-108
Cc1nc2cc(-c3ccccc3)nn2c(C)c1CCC(=O)N1CCC2(CC1)OCCO2	n
C[C@H]1CCC/C=C/C2C[C@H](O)CC2[C@H](O)/C=C/C(=O)O1 (stereo not given in full)	n
CCn1c(C)c(C(=O)Nc2ccc(OC)cc2)c2cc(OC)ccc21	-86
O=C(c1cc(-c2ccccc2)on1)N1CCC2(CC1)OCCO2	-113
CNc1ccc2oc(C[C@H]3O[C@@]4(CC[C@H]3C)O[C@H]([C@H](C)C(=O)c3ccc[nH]3)[C@H](C)C[C@H]4C)nc2c1C(=O)O	n
CC(=O)O[C@H]1C(=O)[C@@]2(C)C([C@H](OC(=O)c3ccccc3)[C@]3(O)C[C@H](OC(=O)[C@H](O)[C@@H](NC(=O)Cc4ccccc4)c4ccccc4)C(C)=C1C3(C)C)[C@]1(OC(C)=O)CO[C@@H]1C[C@@H]2O (stereo not given in full)	n
CCOC(=O)C(O)(c1ccc(NC(=O)NC2CCCCC2)cc1)C(F)(F)F (stereo not given)	-83
C[C@]12CC[C@H]3C(CCC4(O)CC(O)CC[C@]34C=O)C1=CC[C@H]2c1ccc(=O)oc1 (stereo not given in full)	n
[O-]c1ccccc1-[n+]1c(-c2ccccc2)cc(-c2ccccc2)cc1-c1ccccc1	n
O=C(Nc1ccccc1)c1cccn(Cc2ccccc2)c1=O	-96
c1ccc2sc(NC3=NCCN3)nc2c1	-103
Nc1ccccc1C(=O)OCc1ccc([N+](=O)[O-])cc1	-83
CCCCCn1c(=O)c(C(=O)Nc2ccccc2C)c(O)c2ccccc21	-83
C=C1C(=O)O[C@@H]2C[C@@H](C)[C@@H]3C4OC4C(=O)[C@@]3(C)[C@@H](O)[C@H]12 (stereo not given in full)	-221
c1ccc(-c2nc(N3CCOCC3)s[n+]2-c2ccccc2)cc1	-75
Cc1ccc(-c2nc(N(C)C3CCN(C)CC3)c3ccccc3n2)cc1	-93
COc1cccc(C2=NOC(C(=O)N3CCC4(CC3)OCCO4)C2)c1 (stereo not given)	-105
